Compounds without any hit were thinned out: in the full panel of roughly 83,000, 20% have a hit.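 Compound tested at a single concentration for 48 hours in 96-well plates; a percent growth value below 10 was scored as active.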 The source made the active and inactive calls.
Tested on: HL-60(TB) leukemia
Assay: NCI-60 one-dose screen, 48 h (100 = growth as untreated, 0 = no growth, -100 = all killed)
Details: 10 µM unless noted

`Nc1nc(N)c2nc(-c3cccc(O)c3)c(-c3cccc(O)c3)nc2n1` was tested. Which growth did it give?
The growth was 120% (inactive).

With `Cc1cc(Cl)ccc1NS(=O)(=O)c1ccc(-c2cnc(C3CC3)o2)cc1` as the compound, how does the growth read?
Its growth is -36% (active).

For `COc1ccc(-c2nc3cc(C(=O)Nc4cc(OC)c(OC)c(OC)c4)ccc3n2C2CCCCC2)cc1`, which growth is on record?
Its growth is 85.9% (inactive).

`Cc1ccsc1C(=O)CC(=O)C(F)(F)C(F)(F)C(F)(F)F` was tested. Which growth did it give?
Its growth is 107% (inactive).

Which growth does the source give for `COCc1nc(NS(=O)(=O)c2ccc(N)cc2)nc(C)c1Br` here?
Its growth is 114% (inactive).

With `O=C(O)CCC(NC(=O)OCc1ccccc1)C(=O)O` (centres undefined) as the compound, how does the growth read?
Its growth is 108% (inactive).

For `Fc1ccc(C2CC(c3cccc(Nc4ccncc4)c3)=NN2c2ccc(Cl)cc2)cc1` (centres undefined), which growth is on record?
Its growth is 17.2% (inactive).

With `CCOC(=O)c1cc2c(n1C)-c1nc(NC(C)=O)sc1CCC2` as the compound, how does the growth read?
Its growth is 102% (inactive).

With `CCOC(=O)C1=C(c2ccccc2)N=C2N(c3ccccc3)N=C(C(C)=O)N2C1c1ccc(Br)cc1` (centres undefined) as the compound, how does the growth read?
Its growth is 96.2% (inactive).

`O=C(Nc1ccc(OCc2nnc(-c3ccc(Cl)cc3)o2)c(F)c1)Nc1ccc(Cl)c(C(F)(F)F)c1` was tested. Which growth did it give?
The growth was -18.5% (active).

How did the growth turn out when `N#Cc1ncc(-c2ccc(C(F)(F)F)cc2)c(NCc2cc(C(F)(F)F)cc(C(F)(F)F)c2)n1` was run?
Its growth is -0.911% (active).

Which growth does the source give for `O=C1Nc2ccc(Cl)cc2/C1=C/c1ccc[nH]1` here?
Its growth is 102% (inactive).

How did the growth turn out when `Cc1nc2cnc(N)c(C#Cc3cncc(C(=O)Nc4ccc(CN5CCN(C)CC5)c(C(F)(F)F)c4)c3)c2nc1C` was run?
Its growth is -16.4% (active).

Which growth does the source give for `O=C1c2cc(S(=O)(=O)O)ccc2C(=O)c2c1cccc2[N+](=O)[O-]` here?
The growth was 101% (inactive).

How did the growth turn out when `O=[N+]([O-])c1ccc(Oc2nc(Nc3ccc(O[C@H]4CO[C@H]5[C@@H]4OC[C@@H]5O)c(Cl)c3)ncc2F)c(Cl)c1` was run?
The growth was 25.6% (inactive).

`COCCn1cc(-c2csc(-c3c[nH]c4ccc(Br)cc34)n2)c2cccnc21` was tested. Which growth did it give?
The growth was 20.5% (inactive).

Which growth does the source give for `COc1cccc(-c2nc3cc(NC(=O)c4ccc(Cl)c(C#N)c4)ccc3o2)c1` here?
The growth was 100% (inactive).

`Cc1ccc(N/N=C(/C(=O)c2ccc(Cl)cc2)c2nc(C)cc(=O)[nH]2)cc1` was tested. Which growth did it give?
Its growth is 109% (inactive).

How did the growth turn out when `NC(=O)C(=O)c1ccccc1NC=O` was run?
The growth was 101% (inactive).

Which growth does the source give for `COc1ccc(C2(Cl)c3ccccc3N(c3ccccc3)c3ccccc32)cc1` here?
Its growth is -22.3% (active).

For `C=CCNC(=S)NNc1ccc([N+](=O)[O-])cn1`, which growth is on record?
Its growth is 87.2% (inactive).

How did the growth turn out when `C=C1C(=O)O[C@H]2[C@H]1CC/C(Cn1cc(-c3ccc(OC)cc3)nn1)=C\CC[C@@]1(C)O[C@@H]21` was run?
Its growth is -35.2% (active).

How did the growth turn out when `C#COc1cccc(Nc2ncnc3cc(NC(=O)[C@@H](C)Cl)ccc23)c1` was run?
The growth was 10.9% [6.25 µM] (inactive).

`CC(CN1CCCCC1)C(=O)c1ccccc1` (centres undefined) was tested. Which growth did it give?
Its growth is 103% (inactive).

— PubChem BioAssay (NCI)
